# From the supplement of paper PMC8047044
# Counter-ions that a name gives are not always drawn.
# Key:
# Neuro-2a [1] = test: neurite formation score, plate-normalized to DMSO control mean 5.04 (score (0-8 scale)); higher = more or longer neurites; conditions: 1 µM
# Description: (§1)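 Neuro-2a mouse neuroblastoma cells in PLL-coated 96-well plates were pre-treated for 1 h in DMEM(+) with each kinase inhibitor at 1 µM, then switched to serum-free DMEM(-) with inhibitor to induce neurite outgrowth and fixed about 2-3 h later. Three blinded observers scored neurite formation from 0 (no neurites) to 8 (long neurites on almost all cells).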
# Neuro-2a [2] = test: as above; conditions: 0.1 µM
# Description: as §1, with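 “at 0.1” for “at 1”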
SMILES,neurite formation score (Neuro-2a [1]),neurite formation score (Neuro-2a [2])
Cc1cnc(Nc2ccc(N3CCN(C)CC3)cc2)nc1Nc1cccc(S(=O)(=O)NC(C)(C)C)c1,2.36,2.58
Cn1cc(-c2[nH]c3cc(NC(=O)[C@H](N)C4CCCCC4)cc4c3c2C=NNC4=O)cn1,3.63,4.25
CNC(=O)CN1CCC(Oc2cc3c(Nc4cccc(Cl)c4F)ncnc3cc2OC)CC1 [AZD8931 (Sapitinib)],4.29,4.25
O=C(c1ccc(/C=C/c2n[nH]c3ccccc23)cc1)N1CCNCC1,6.02,1.92
COc1cc2ncnc(Nc3ccc(F)c(Cl)c3)c2cc1OCCCN1CCOCC1 [Gefitinib (ZD1839)],4.24,4.88
CNc1nc(Nc2cnn(C3CCN(C4COC4)CC3F)c2Cl)ncc1C(F)(F)F (centres undefined),4.88,4.75
Nc1cc(N)c(N)cc1N [FAK Inhibitor 14],4.54,4.08
CCN(CC)CCNC(=O)c1c(C)[nH]c(/C=C2\C(=O)Nc3ccc(F)cc32)c1C [Sunitinib malate],5.57,5.21
CN1CC[C@H](c2c(O)cc(O)c3c(=O)cc(-c4ccccc4Cl)oc23)[C@H](O)C1 [Flavopiridol hydrochloride],4.47,3.76
CC(C)CCN1c2nc(Nc3cc(F)c(O)c(F)c3)ncc2N(C)C(=O)C1C (centres undefined),4.21,3.42
CCOc1cc(C(=O)N2CCC(N3CCN(C)CC3)CC2)ccc1Nc1ncc2c(n1)N(C1CCCC1)c1ccccc1C(=O)N2C,4.02,4.25
CN1C/C=C/CCOc2cccc(c2)-c2ccnc(n2)Nc2cccc(c2)C1,2.8,4.42
